{"source": "PubChem BioAssay AID434936", "about": "(National Center for Advancing Translational Sciences (NCATS), 2010)", "note": "Values joined by “and” are separate entries in the source; they are usually repeats but may differ in a detail not shown here. Equal values may be shown once. Inconclusive results are not listed. Active and inactive are the calls of the source. Calls follow the shape of the dose curve; as a rule, active = well fitted curve in either direction with a large enough effect; inconclusive = small, poorly fitted or top-dose-only effect; inactive = flat fitted curve, though single readings scatter."}
{"biological_target": "Neuropeptide S receptor (Homo sapiens) (UniProt Q6W5P4)", "sequence (Q6W5P4 whole entry, looked up)": "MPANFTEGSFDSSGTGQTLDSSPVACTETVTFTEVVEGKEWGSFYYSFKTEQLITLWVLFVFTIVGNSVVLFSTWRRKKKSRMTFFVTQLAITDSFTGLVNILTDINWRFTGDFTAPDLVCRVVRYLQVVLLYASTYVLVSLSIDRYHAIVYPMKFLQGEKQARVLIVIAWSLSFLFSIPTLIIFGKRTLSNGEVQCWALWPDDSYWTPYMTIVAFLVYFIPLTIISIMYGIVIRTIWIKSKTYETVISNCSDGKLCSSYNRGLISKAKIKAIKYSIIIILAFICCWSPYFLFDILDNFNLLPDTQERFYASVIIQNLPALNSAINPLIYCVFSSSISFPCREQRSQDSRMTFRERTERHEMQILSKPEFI", "test": "Confirmation Concentration-Response Assay for Antagonists of the Neuropeptide S Receptor: Robust Characterization of cAMP Signal Transduction", "settings": "CHO-NPSR cells, NPS-stimulated cAMP TR-FRET; series mostly up to 50.7 µM", "excerpt": "NIH Chemical Genomics Center [NCGC] NIH Molecular Libraries Probe Production centers Network [MLPCN] MLPCN Grant: X01-DA026210-01 Assay Submitter (PI): Heilig, Markus Alexander NCGC Assay Overview: Neuropeptide S receptor (NPSR), previously known as GPR154, is a recently de-orphanized G protein coupled receptor. Its endogenous ligand is the 20 amino acids peptide Neuropeptide S (NPS). […] NPS and its receptor are found in various tissues. Specifically they are highly expressed in brain areas that have been implicated in modulation of arousal, stress and anxiety. Central administration of NPS in mice produces an unusual profile of activity by inducing wakefulness and arousal, while at the same time suppressing anxiety. Therefore, NPSR may represent a novel drug target for the treatment of sleep and anxiety disorders. To identify NPSR antagonists, we developed a cell-based cAMP assay. NPS can stimulate the production of cAMP in Chinese hamster ovary cells stably expressing NPS receptor. This change in intracellular cAMP level can be detected by a homogeneous LANCE cAMP assay based on the TR-FRET (time resolved fluorescence resonance energy transfer) between a europium-labeled cAMP tracer complex and a cAMP-specific antibody labeled with Alexa Fluor 647. The europium-labeled cAMP tracer complex is formed by the tight interaction between Biotin-cAMP (b-cAMP) and streptavidin labeled with Europium-W8044 chelate (Eu-SA). Light pulse at 320 nm excites the europium of the cAMP tracer and the energy emitted is transferred to the Alexa molecule bound to the cAMP antibody, generating a TR-FRET signal at 665 nm. Residual energy from the europium will produce a light at 620 nm. The native unlabeled cAMP from cell lysates competes with the europium-cAMP tracer for antibody binding and reversely reduces the emission signal of Alexa by interrupting FRET between the two labeled molecules. Both emission signals from the FRET donor (620 nm) and the acceptor (665 nm) can be detected by a plate reader in the TRF mode. Expression of result in fluorescence ratio (665 nm/620 nm) helps to normalize differences due to cell density and reagent dispensing. This assay was successfully optimized to a 1536-well plate format. Select compounds from the primary screen (AID 1461) were chosen for confirmation based on potency, efficacy, SAR, and activity across other assays in PubChem and at NCGC. Other compounds are analogs of active compounds from the primary screen. This particular assay uses a high density of sampling across concentration-response space to establish more confidence estimates of potency.\nNCGC Assay Protocol Summary: A Chinese hamster ovary (CHO) cell line stably expressing the NPS receptor (CHO-NPSR) was obtained from Dr. Heilig lab at NIAAA and maintained in F-12 Kaighn's media (Invitrogen, Carlsbad, CA, 21127) supplemented with 10 % FBS, 100 units/ml penicillin, 100 ug/ml streptomycin and 250 ug/ml geneticin at 37C, 5% CO2 in a humidified atmosphere. Before the assay, aliquots of cells were frozen and stored at -135C. The assay was performed in 1536-well format. Data are reported for both the ratio of the two emission wavelengths, and also for the component 'donor' channel, Em2=620. […] IC50 values were determined from concentration-response data modeled with the standard Hill equation. NPS 1536-well assay protocol: (1) Fresh or frozen CHO-NPSR cells were suspended in F-12 Kaighn's media supplemented with 10 % FBS, 100 units/ml penicillin and 100 ug/ml streptomycin. Cells were plated at 4 ul/well (1200 cells) to white, tissue culture treated 1536-well plates, and then cultured at 37C, 5 % CO2 for 16 to 30 hours. (2) Add 23 nl/well of compound in DMSO solution. The final titration for each compound was between 0.6 nM and 46 uM. […]"}
{"smiles": "COc1ccc(C2c3c(ncn(CCc4ccccc4)c3=N)Oc3ccc4ccccc4c32)cc1OC", "note": "(stereo not given)", "Potency": "27.4 µM (active)"}
{"smiles": "COc1cccc(C2c3c(ncn(-c4ccc(C(C)(C)C)cc4)c3=N)Oc3ccc4ccccc4c32)c1", "note": "(stereo not given)", "Potency": "12.2 µM (active)"}
{"smiles": "COc1cccc(C2c3c(ncn(-c4cccc(C)c4)c3=N)Oc3ccc4ccccc4c32)c1", "note": "(stereo not given)", "Potency": "9.72 µM (active)"}
{"smiles": "N=c1c2c(ncn1-c1ccccc1)Oc1ccc3ccccc3c1C2c1ccc2c(c1)OCO2", "note": "(stereo not given)", "Potency": "3.07 µM (active)"}
{"smiles": "COc1cccc(C2c3c(ncn(-c4ccc5c(c4)OCO5)c3=N)Oc3ccc4ccccc4c32)c1", "note": "(stereo not given)", "Potency": "4.34 µM (active)"}
{"smiles": "N=c1c2c(ccn1CCCc1ccccc1)Oc1ccc3ccccc3c1C2c1ccccc1", "note": "(stereo not given)", "Potency": "2.74 µM (active)"}
{"smiles": "COc1ccc2c(c1)Oc1ncn(CCN3CCOCC3)c(=N)c1C2c1ccc(OC)c(OC)c1", "note": "(stereo not given)", "Potency": "13.7 µM (active)"}
{"smiles": "S=P(c1ccccc1)(c1ccccc1)c1c[n+](C/C=C/c2ccccc2)c2ccccn12", "Potency": "0.56 µM (active)"}
{"smiles": "COc1cccc(C2c3c(ncn(-c4cccc(Br)c4)c3=N)Oc3ccc4ccccc4c32)c1", "note": "(stereo not given)", "Potency": "12.2 µM (active)"}
{"smiles": "COc1ccc(C2c3c(ncn(Cc4ccccc4)c3=N)Oc3ccc4ccccc4c32)cc1OC", "note": "(stereo not given)", "Potency": "13.7 µM (active)"}
{"smiles": "CCC(C)(CCN1CCOCC1)N(Cc1cc2ccccc2n(C)c1=O)C(=O)C1CCCCC1", "note": "(stereo not given)", "Potency": "0.0546 µM (active)"}
{"smiles": "Cc1c(C(O)(c2ccccc2)c2ccccc2)[n+]2ccccc2n1C", "Potency": "inactive"}
{"smiles": "Cc1nc2ccccn2c1C(O)(c1ccccc1)c1ccccc1", "Potency": "inactive"}
{"smiles": "O=C(NCc1ccccc1)Nc1ncnc2c1C(c1ccccc1)c1c(ccc3ccccc13)O2", "note": "(stereo not given)", "Potency": "30.7 µM (active)"}
{"smiles": "CCOC(=O)c1ccc(-n2cnc3c(c2=N)C(c2cccc(OC)c2)c2c(ccc4ccccc24)O3)cc1", "note": "(stereo not given)", "Potency": "10.9 µM (active)"}
{"smiles": "COc1cccc(C2c3c(ncn(-c4cccc(Cl)c4)c3=N)Oc3ccc4ccccc4c32)c1", "note": "(stereo not given)", "Potency": "8.67 µM (active)"}
{"smiles": "COc1cccc(C2c3c(ncn(-c4ccccc4)c3=N)Oc3ccc4ccccc4c32)c1OC", "note": "(stereo not given)", "Potency": "4.34 µM (active)"}
{"smiles": "Nc1ncnc2c1C(c1ccccc1)c1c(ccc3ccccc13)O2", "note": "(stereo not given)", "Potency": "6.88 µM (active)"}
{"smiles": "O=C(Cc1ccccc1)Nc1ncnc2c1C(c1ccccc1)c1c(ccc3ccccc13)O2", "note": "(stereo not given)", "Potency": "2.74 µM (active)"}
{"smiles": "COc1ccc(C2c3ccccc3Oc3ncn(CCN4CCOCC4)c(=N)c32)cc1OC", "note": "(stereo not given)", "Potency": "4.87 µM (active)"}
{"smiles": "COc1cccc(C2c3c(ncn(-c4ccccc4Br)c3=N)Oc3ccc4ccccc4c32)c1", "note": "(stereo not given)", "Potency": "9.72 µM (active)"}
{"smiles": "COc1ccc(C2C3=C(N=CN(CCN4CCOCC4)C3N)Oc3ccccc32)cc1OC", "note": "(stereo not given)", "Potency": "inactive"}
{"smiles": "COc1cccc(C2C(C#N)=C(NC(=O)CCc3ccccc3)Oc3ccc4ccccc4c32)c1", "note": "(stereo not given)", "Potency": "inactive"}
{"smiles": "Fc1ccc(-c2c(P(=S)(c3ccccc3)c3ccccc3)n3ccccc3[n+]2C/C=C/c2ccccc2)cc1", "Potency": "0.471 µM (active)"}
{"smiles": "COc1cccc(C2c3c(ncn(-c4ccccc4C)c3=N)Oc3ccc4ccccc4c32)c1", "note": "(stereo not given)", "Potency": "6.88 µM (active)"}
{"smiles": "COc1ccc(C2c3c(nc(Cc4ccccc4)[nH]c3=O)Oc3ccc4ccccc4c32)cc1OC", "note": "(stereo not given)", "Potency": "inactive"}
{"smiles": "O=C(CCc1ccccc1)Nc1ncnc2c1C(c1ccccc1)c1c(ccc3ccccc13)O2", "note": "(stereo not given)", "Potency": "4.34 µM (active)"}
{"smiles": "COc1cccc(C2c3c(ncn(-c4ccncc4)c3=N)Oc3ccc4ccccc4c32)c1", "note": "(stereo not given)", "Potency": "13.7 µM (active)"}
{"smiles": "COc1cccc(C2c3c(ncn(-c4ccccn4)c3=N)Oc3ccc4ccccc4c32)c1", "note": "(stereo not given)", "Potency": "17.3 µM (active)"}
{"smiles": "COc1ccc(C2c3c(N)nc(CCc4ccccc4)nc3Oc3ccc4ccccc4c32)cc1OC", "note": "(stereo not given)", "Potency": "24.4 µM (active)"}
{"smiles": "COc1ccc(C2c3c(ncn(CCN4CCOCC4)c3=N)Oc3ccc4ccccc4c32)cc1OC", "note": "(stereo not given)", "Potency": "2.74 µM (active)"}
{"smiles": "COc1cccc(C2c3c(ncn(-c4ccccc4)c3=N)Oc3ccc4ccccc4c32)c1", "note": "(stereo not given)", "Potency": "8.67 µM (active) and 1.54 µM (active)"}
{"smiles": "N=c1c2c(ccn1Cc1ccccc1)Oc1ccc3ccccc3c1C2c1ccccc1", "note": "(stereo not given)", "Potency": "2.18 µM (active)"}
{"smiles": "COc1ccccc1C1c2c(ncn(-c3ccccc3)c2=N)Oc2ccc3ccccc3c21", "note": "(stereo not given)", "Potency": "4.34 µM (active)"}
{"smiles": "COc1ccc(C2c3c(n(CCCc4ccccc4)cnc3=N)Oc3ccc4ccccc4c32)cc1OC", "note": "(stereo not given)", "Potency": "24.4 µM (active)"}
{"smiles": "COc1cccc(C2c3c(ncn(-c4ccc(Br)cc4)c3=N)Oc3ccc4ccccc4c32)c1", "note": "(stereo not given)", "Potency": "12.2 µM (active)"}
{"smiles": "COc1cccc(C2c3c(ncn(-c4cccnc4)c3=N)Oc3ccc4ccccc4c32)c1", "note": "(stereo not given)", "Potency": "8.67 µM (active)"}
{"smiles": "COc1cccc(C2c3c(ncn(-c4ccccc4C(C)(C)C)c3=N)Oc3ccc4ccccc4c32)c1", "note": "(stereo not given)", "Potency": "12.2 µM (active)"}
{"smiles": "O=C(c1ccccc1)N(C(=O)c1ccccc1)c1ncnc2c1C(c1ccccc1)c1c(ccc3ccccc13)O2", "note": "(stereo not given)", "Potency": "1.54 µM (active)"}
{"smiles": "COc1cccc(C2c3c(ncn(-c4ccc(-c5ccccc5)cc4)c3=N)Oc3ccc4ccccc4c32)c1", "note": "(stereo not given)", "Potency": "inactive"}
